The full list was thinned out, with hits kept by preference.
Pf Dd2 growth – Plasmodium falciparum Dd2 growth inhibition; Potency, µM (doses to about 28.9 µM), for the others: at the highest dose activity, negative = inhibition, hits mostly inhibitors; actives 4.3% (n = 120,000); P. falciparum Dd2 growth, SYBR Green, 72 h; active = well fitted inhibition curve with a large enough effect;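 note: plate controls were DMSO vehicle for no effect and reference drug for full effect; nearly all actives have a fitted effect of over 65% in size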
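Readout: SYBR Green fluorescence, 485 nm excitation, 535 nm emission, after ~16 h lysis at 37C. Before that, Dd2-infected red cells (2.5% hematocrit) grew 72 h with compound, 29 uM top final concentration.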
Starred values were filed as active, the others as inactive; [ ] = remark or other dose. Potency is the fitted concentration of half-maximal effect.

Screening O=C(Nc1ccc(F)cc1)C1CCCN(c2ncnc3c2nc2n3CCCCC2)C1 (stereo not given) returned Pf Dd2 growth -20%.
CC1=C[C@@H](CN2CCN(c3ccccc3)CC2)[C@H](C(C)C)C[C@H]1Cc1nnc(-c2cncn2C)o1 was read as Pf Dd2 growth 4µM*.
For CCCCN(CC)CCCNC(=O)c1cn(C)c(=O)c2c1c1ccccc1n2C the results were Pf Dd2 growth inactive.
`Cc1ccccc1-n1nc(C)c2c1NC(=O)CSC2c1ccc(N(C)C)cc1` (stereo not given) gave Pf Dd2 growth 12%.
O=C(CC(c1ccc(Cl)cc1)c1c[nH]c2ccc([N+](=O)[O-])cc12)N1CCOCC1 (stereo not given) was read as Pf Dd2 growth -11%.
Cc1sc(-c2cc3ccccc3oc2=O)nc1-c1ccc(Cl)c(Cl)c1 was read as Pf Dd2 growth 12%.
`Cc1nc(N2CCOCC2)c2c(C(=O)N3CCN(c4ccc(Cl)cc4)CC3)c(C)oc2n1` gave Pf Dd2 growth 17%.
`Cc1ccccc1CNC(=O)c1ccc2c(c1)N(Cc1ccccc1)CCS2` gave Pf Dd2 growth 4%.
`O=C(Nc1ccc2c(c1)OCCO2)C1CN(S(=O)(=O)C2CC2)CC12CCCCC2` (stereo not given) gave Pf Dd2 growth 3.2µM*.
`O=C1c2c(-c3nc(-c4ccsc4)no3)nnn2CCN1Cc1ccccc1F` gave Pf Dd2 growth -4%.
`Cc1ccc(Cl)cc1N1CCN(C(=O)c2cn(CC(C)C)c(=O)c3c2c2ccccc2n3C)CC1` gave Pf Dd2 growth 3.2µM*.
O=C1CO[C@H]2CCN(Cc3ccncc3)CC[C@@H]2N1Cc1ccccc1 was read as Pf Dd2 growth inactive.
O=C(c1ccc(-c2ccc(N3CCSCC3)nc2)cc1)N1CCOCC1 was read as Pf Dd2 growth inactive.
For N[C@H]1CN(C(=O)C2CCN(C(=O)c3ccccn3)CC2)C[C@@H]1C1CC1 the results were Pf Dd2 growth -14%.
COc1ccc2nc(C[C@@H]3C[C@@H](C(C)C)[C@H](CNCc4ccc(NC(C)=O)cc4)C=C3C)[nH]c2c1 was read as Pf Dd2 growth inactive.
For CCSc1nc(-c2ccccc2)nc2c1Cc1c(CO)cnc(C)c1O2 the results were Pf Dd2 growth 11%.
Screening CC(C)OCCCN1C(=O)c2[nH]nc(-c3ccccc3O)c2C1c1cccc(OCc2ccccc2)c1 (stereo not given) returned Pf Dd2 growth 5.6µM*.
`COc1ccccc1Oc1nc2c(c(=O)n(C)c(=O)n2C)n1Cc1cccc(Br)c1` gave Pf Dd2 growth inactive.
O=C1NCC2(CCN([S+](=O)([O-])c3cccs3)CC2)Oc2ccccc21 was read as Pf Dd2 growth -17%.
O=c1c2oc3ccccc3c2n(Cc2ccccc2)c(=O)n1Cc1ccco1 was read as Pf Dd2 growth -6%.
For COCCOc1ccc2c(n1)CCN(C(=O)c1ccc(OC)cc1)C2 the results were Pf Dd2 growth 0%.
For O=C(CCn1cnnn1)N1CCc2nn(Cc3ccccc3)c(=O)n2CC1 the results were Pf Dd2 growth 35%.
COc1ccc(Cn2ccc3nc(C)c(C(=O)N4CCN(c5cccc(OC)c5)CC4)cc3c2=O)cc1 was read as Pf Dd2 growth 13µM*.
Screening CC(C)NC(=O)N[C@H]1C[C@H]2C(=O)NC[C@@H](CCC(=O)N3CCN(c4ccccc4)CC3)N2C1 returned Pf Dd2 growth 1%.
For N#Cc1cccc(CN2CC[C@@H]3OCC(=O)N(Cc4ccc(O)cc4)[C@H]3CC2)c1 the results were Pf Dd2 growth -8%[44.1 µM].
For CCOc1ccc(C2Nc3ccccc3-c3nnc(SCc4ccccc4)nc3O2)cc1OC (stereo not given) the results were Pf Dd2 growth 14%.
CS(=O)(=O)N1CCCN(C(=O)C2CCCCC2)c2ccccc21 was read as Pf Dd2 growth 33%.
`Cc1cccc(NC(=O)Cn2nc3n(c2=O)CCCCC3)c1C` gave Pf Dd2 growth 254%.
Screening COc1cccc(NC(=O)c2cccc3c(=O)c4c([nH]c23)CCCC4)c1 returned Pf Dd2 growth 0.89µM*.
`Cn1c2ccccc2c2cnn(CC(=O)NCc3ccc(Cl)cc3)c(=O)c21` gave Pf Dd2 growth 22%.
Screening COCCNC(=O)c1cc(-c2ccccc2OC(F)(F)F)cc2ncn(C)c12 returned Pf Dd2 growth 24%[44.1 µM].
`COc1cccc(CNC(=O)c2c(OC)cc(=O)n3c2CCCC3)c1OC` gave Pf Dd2 growth inactive.
For CCc1ccc(-n2nc(C)c3c2NC(=O)CSC3c2ccc(C(=O)OC)cc2)cc1 (stereo not given) the results were Pf Dd2 growth inactive.
`O=C1CCN(S(=O)(=O)c2cccc(F)c2)CCCC(c2nc(-c3ccccc3)no2)CCN1` (stereo not given) gave Pf Dd2 growth inactive.
For Cc1ccc(CN(Cc2ccco2)C(=O)COc2ccc(Cl)cc2Cl)cc1 the results were Pf Dd2 growth -23%.
For O=C(Cc1ccc(N(Cc2ccc(F)cc2)C(=O)c2ccco2)cc1)NCCc1ccccc1 the results were Pf Dd2 growth -3%.
`CCc1nc(SC)ncc1C(=O)N1CCN(c2cc(Cl)ccc2C)CC1` gave Pf Dd2 growth inactive.
Screening COc1ccc(-c2nc(C(C)C)nc3c2CN([S+](=O)([O-])c2cccc(C(F)(F)F)c2)CC3)cc1 returned Pf Dd2 growth inactive.
Screening Cc1ccccc1-c1cnc2n[nH]c(-c3ccccc3)c2n1 returned Pf Dd2 growth inactive.
COc1ccc(CN2CCC[C@H]2c2nc(-c3ccnc(N4CCOCC4)c3)no2)cc1 was read as Pf Dd2 growth -26%[44.1 µM].
Screening CCN(CC)C(=O)CCc1c(C)nn(-c2ccc(F)cc2)c1Oc1ccccc1OC returned Pf Dd2 growth inactive.
Screening CCOC(=O)CSc1nc2ccc(NC(=O)c3cccc(F)c3)cc2s1 returned Pf Dd2 growth 3%.
Screening Cc1cc(C)cc(-c2ccccc2CN)c1 returned Pf Dd2 growth 13µM*.
Screening COC(C)(C)C(=O)N1CCN(c2nc(-c3ccccc3)nc3c2CCC3)CC1 returned Pf Dd2 growth inactive.
For Cn1cccc1CN1CCC2(CC1)COc1ccccc1C(=O)N2 the results were Pf Dd2 growth 5.6µM*.
`COCCc1noc(CNC(=O)c2sc3cccc(F)c3c2Cl)n1` gave Pf Dd2 growth -19%.
CCC(Nc1ccc(-c2nc(-c3ccco3)no2)cc1[N+](=O)[O-])c1ccccc1 (stereo not given) was read as Pf Dd2 growth 10µM*.
For COc1ccc(C(=O)N2CCC3(CC2)CNC(=O)c2ccccc2O3)cc1 the results were Pf Dd2 growth -16%.
Screening COCCN1C(=O)[C@H]2CN(Cc3ccccc3C)C[C@H]2C1=O returned Pf Dd2 growth -23%.
Screening CC(C)CCN1C(=O)CC[C@]2(C(=O)N3CCOCC3)CCCC[C@@H]12 returned Pf Dd2 growth -19%.
`CN(C)c1ccc(CNC(=O)CN2C(=O)C3CCCCN3c3ccc(C(=O)N4CCCC4)cc32)cc1` (stereo not given) gave Pf Dd2 growth -10%.
